Calls of active or inactive are those of the source. The calls were made as follows: active = hit-call score of the fitted dose curve at least 0.9, where 1 is the maximum; inactive = score below 0.9.
Key:
Settings in all cases: mRNA level, 48 h; actives raise or lower the signal
[1] = read-out: Glutamate-cysteine ligase catalytic (GCLC), GCLC (gene 2729); assay: LTEA_HepaRG_GCLC: Life Technologies and Expression Analysis (LTEA) Assay for Glutamate-cysteine ligase catalytic (GCLC) using HepaRG (AID 2283498)
Method in brief: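 Differentiated HepaRG cells exposed 48 h in serum-free induction medium, eight-point half-log series topping at 100 uM in 0.5% DMSO, duplicates. GCLC mRNA by qRT-PCR normalized to ACTB, GAPDH and POLR2A, fitted bidirectionally versus DMSO.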

[2] = read-out: growth arrest and DNA damage 45 (GADD45G), GADD45G (gene 10912); assay: LTEA_HepaRG_GADD45G: Life Technologies and Expression Analysis (LTEA) Assay for growth arrest and DNA damage 45 (GADD45G) using HepaRG (AID 2283499)
Method in brief: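 Gain or loss of GADD45G mRNA, quantified by TaqMan qRT-PCR against three housekeeping genes, is fitted in both directions relative to 0.5% DMSO. Human HepaRG cultures receive test chemical for 48 h at up to 100 uM.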

[3] = read-out: Glutamate-cysteine ligase regulatory (GCLM), GCLM (gene 2730); assay: LTEA_HepaRG_GCLM: Life Technologies and Expression Analysis (LTEA) Assay for Glutamate-cysteine ligase regulatory (GCLM) using HepaRG (AID 2283500)
Method in brief: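 Differentiated human HepaRG cells exposed 48 h in serum-free induction medium to 8-point half-log concentrations (top 100 uM, 0.5% DMSO), in duplicate. GCLM mRNA quantified by qRT-PCR, normalized to ACTB, GAPDH, POLR2A; bidirectional fitting versus DMSO.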

[4] = read-out: Glutathione S-transferase M3 (GSTM3), GSTM3 (gene 2947); assay: LTEA_HepaRG_GSTM3: Life Technologies and Expression Analysis (LTEA) Assay for Glutathione S-transferase M3 (GSTM3) using HepaRG (AID 2283501)
Method in brief: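 HepaRG, plated 48 h, then serum-free induction medium; test chemical 48 h, duplicate; 100 uM top, half-log x8, 0.5% DMSO. Read-out: GSTM3 mRNA (TaqMan qRT-PCR, Fluidigm array). Bidirectional fit vs DMSO.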

[5] = read-out: Heat shock 70 kDa protein 1 (HSPA1A), gene 3303; assay: LTEA_HepaRG_HSPA1A: Life Technologies and Expression Analysis (LTEA) Assay for Heat shock 70 kDa protein 1 (HSPA1A) using HepaRG (AID 2283502)
Method in brief: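 Differentiated human HepaRG cells in serum-free induction medium were exposed in duplicate for 48 h to eight concentrations (top 100 uM, half-log steps, 0.5% DMSO). HSPA1A mRNA was quantified by qRT-PCR, normalized to ACTB, GAPDH and POLR2A, and fitted bidirectionally against DMSO.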

[6] = read-out: 3-Hydroxy-3-Methylglutaryl-CoA Synthase 2 (HMGCS2), HMGCS2 (gene 3158); assay: LTEA_HepaRG_HMGCS2: Life Technologies and Expression Analysis (LTEA) Assay for 3-Hydroxy-3-Methylglutaryl-CoA Synthase 2 (HMGCS2) using HepaRG (AID 2283504)
Method in brief: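 HepaRG, plated 48 h then switched to serum-free induction media; cmpd 8-pt, max 100 uM, 1/2-log, 0.5% DMSO, n=2, 48 h. HMGCS2 mRNA by Fluidigm TaqMan qRT-PCR, ACTB/GAPDH/POLR2A norm; bidirectional fit vs DMSO.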

HGF (gene 3082) = assay: LTEA_HepaRG_HGF: Life Technologies and Expression Analysis (LTEA) Assay for Hepatocyte Growth Facto (HGF) using HepaRG (AID 2283505)
Method in brief: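 Read-out is HGF transcript level by qRT-PCR, normalized to three housekeeping genes, fitted bidirectionally against 0.5% DMSO vehicle. Human HepaRG cells received test chemicals for 48 h at up to 100 uM.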

[7] = read-out: Insulin Like Growth Factor 1 (IGF1), IGF1 (gene 3479); assay: LTEA_HepaRG_IGF1: Life Technologies and Expression Analysis (LTEA) Assay for Insulin Like Growth Factor 1 (IGF1) using HepaRG (AID 2283506)
Method in brief: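 Differentiated human HepaRG cells were dosed for 48 h in serum-free induction medium with 0.5% DMSO, eight half-log concentrations up to 100 uM, in duplicate. IGF1 mRNA was quantified by qRT-PCR normalized to ACTB, GAPDH, POLR2A; bidirectional fitting versus DMSO.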

[8] = read-out: Insulin-like growth factor-binding protein 1 (IGFBP1), IGFBP1 (gene 3484); assay: LTEA_HepaRG_IGFBP1: Life Technologies and Expression Analysis (LTEA) Assay for Insulin-like growth factor-binding protein 1 (IGFBP1) using HepaRG (AID 2283508)
Method in brief: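 Thawed HepaRG cells are plated for 48 h, switched to serum-free induction medium, then dosed in duplicate for another 48 h (100 uM top, half-log steps). Lysates in RLT go to qRT-PCR, and gain or loss of signal is fitted relative to vehicle.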

[9] = read-out: Interleukin 6 (IL6), IL6 (gene 3569); assay: LTEA_HepaRG_IL6: Life Technologies and Expression Analysis (LTEA) Assay for Interleukin 6 (IL6) using HepaRG (AID 2283509)
Method in brief: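 HepaRG cells exposed in duplicate for 48 h to eight half-log concentrations, top 100 uM, in 0.5% DMSO serum-free induction medium. mRNA measured by qRT-PCR, normalized to ACTB, GAPDH and POLR2A. Bidirectional fit versus DMSO.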

[10] = read-out: Interleukin 6 Receptor (IL6R), IL6R (gene 3570); assay: LTEA_HepaRG_IL6R: Life Technologies and Expression Analysis (LTEA) Assay for Interleukin 6 Receptor (IL6R) using HepaRG (AID 2283510);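 as to AC50: TaqMan qRT-PCR signal normalized to ACTB GAPDH and POLR2A housekeeping genes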
Method in brief: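 Differentiated human HepaRG cells, plated 48 h then switched to serum-free induction medium, were dosed in duplicate for 48 h at eight half-log concentrations up to 100 uM in 0.5% DMSO. IL6R mRNA quantified by qRT-PCR, normalized to ACTB/GAPDH/POLR2A; bidirectional fit versus DMSO.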

[11] = read-out: Potassium channel subfamily K member 1 (KCNK1), KCNK1 (gene 3775); assay: LTEA_HepaRG_KCNK1: Life Technologies and Expression Analysis (LTEA) Assay for Potassium channel subfamily K member 1 (KCNK1) using HepaRG (AID 2283511)
Method in brief: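 Differentiated HepaRG cells, 48 h exposure in serum-free induction medium with 0.5% DMSO; 8 concentrations, half-log from 100 uM, duplicate. KCNK1 mRNA by qRT-PCR, normalized to ACTB, GAPDH, POLR2A; bidirectional fit vs DMSO.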

[12] = read-out: Keratin 19 (KRT19), KRT19 (gene 3880); assay: LTEA_HepaRG_KRT19: Life Technologies and Expression Analysis (LTEA) Assay for Keratin 19 (KRT19) using HepaRG (AID 2283512)
Method in brief: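 KRT19 transcript levels, measured by Fluidigm qRT-PCR against three housekeeping genes, are fitted for gain or loss of signal relative to DMSO. Human HepaRG cells receive test chemicals (top 100 uM, half-log steps, 0.5% DMSO) for 48 hours.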

[13] = read-out: JUN Transcription Factor, JUN (gene 3725); assay: LTEA_HepaRG_JUN: Life Technologies and Expression Analysis (LTEA) Assay for JUN Transcription Factor using HepaRG (AID 2283513)
Method in brief: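 Differentiated HepaRG cells were exposed to chemicals for 48 h in serum-free induction medium, 8 concentrations from 100 uM in half-log steps, 0.5% DMSO vehicle, in duplicate. JUN mRNA was quantified by TaqMan qRT-PCR, normalized to ACTB, GAPDH, POLR2A.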

[14] = read-out: Lipase C (LIPC), LIPC (gene 3990); assay: LTEA_HepaRG_LIPC: Life Technologies and Expression Analysis (LTEA) Assay for Lipase C (LIPC) using HepaRG (AID 2283514)
Method in brief: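 HepaRG cells, 48 h after plating, treated in duplicate for 48 h in serum-free induction medium over 8 half-log concentrations from 100 uM, 0.5% DMSO. LIPC mRNA by TaqMan qRT-PCR normalized to ACTB/GAPDH/POLR2A; bidirectional fit versus DMSO.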

[15] = read-out: Lipoprotein lipase (LPL), LPL (gene 4023); assay: LTEA_HepaRG_LPL: Life Technologies and Expression Analysis (LTEA) Assay for Lipoprotein lipase (LPL) using HepaRG (AID 2283515)
Method in brief: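 Differentiated HepaRG cells, plated 48 h, then exposed 48 h in serum-free induction medium to 8 concentrations (top 100 uM, half-log steps) in 0.5% DMSO, duplicate. LPL mRNA measured by qRT-PCR, normalized to ACTB, GAPDH and POLR2A.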

[16] = read-out: MicroRNA 122 (MIR122), gene 406906; assay: LTEA_HepaRG_MIR122: Life Technologies and Expression Analysis (LTEA) Assay for MicroRNA 122 (MIR122) using HepaRG (AID 2283516); also: the transcript read is the microRNA miR-122
Method in brief: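 Differentiated human HepaRG cells were exposed 48 h in serum-free induction medium to eight half-log concentrations (top 100 uM, 0.5% DMSO). Transcript level was measured by TaqMan qRT-PCR, normalized to ACTB, GAPDH and POLR2A, and fitted bidirectionally versus DMSO.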

[17] = read-out: matrix metalloproteinase-10 (MMP10), MMP10 (gene 4319); assay: LTEA_HepaRG_MMP10: Life Technologies and Expression Analysis (LTEA) Assay for matrix metalloproteinase-10 (MMP10) using HepaRG (AID 2283517)
Method in brief: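 Differentiated HepaRG cells in serum-free induction medium exposed 48 h in duplicate to 8-point half-log series up to 100 uM in 0.5% DMSO. mRNA quantified by qRT-PCR, normalised to ACTB, GAPDH, POLR2A; bidirectional fit versus DMSO.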

[18] = read-out: Hypoxia-inducible factor 1-alpha (Homo sapiens) (UniProt Q16665); assay: LTEA_HepaRG_HIF1A: Life Technologies and Expression Analysis (LTEA) Assay for Hypoxia-inducible factor 1 (HIF1A) Trancription factor using HepaRG (AID 2283503);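 also: HIF1A transcript by TaqMan qRT-PCR normalized to ACTB GAPDH and POLR2A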
Method in brief: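 HepaRG, 48 h exposure, 8-pt half-log series from 100 uM, 0.5% DMSO vehicle, duplicates. Readout: HIF1A transcript by qRT-PCR (Fluidigm array), housekeeping-normalised. Bidirectional curve fit vs DMSO baseline.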

Chain of Hypoxia-inducible factor 1-alpha (Homo sapiens) (Q16665 whole entry, looked up): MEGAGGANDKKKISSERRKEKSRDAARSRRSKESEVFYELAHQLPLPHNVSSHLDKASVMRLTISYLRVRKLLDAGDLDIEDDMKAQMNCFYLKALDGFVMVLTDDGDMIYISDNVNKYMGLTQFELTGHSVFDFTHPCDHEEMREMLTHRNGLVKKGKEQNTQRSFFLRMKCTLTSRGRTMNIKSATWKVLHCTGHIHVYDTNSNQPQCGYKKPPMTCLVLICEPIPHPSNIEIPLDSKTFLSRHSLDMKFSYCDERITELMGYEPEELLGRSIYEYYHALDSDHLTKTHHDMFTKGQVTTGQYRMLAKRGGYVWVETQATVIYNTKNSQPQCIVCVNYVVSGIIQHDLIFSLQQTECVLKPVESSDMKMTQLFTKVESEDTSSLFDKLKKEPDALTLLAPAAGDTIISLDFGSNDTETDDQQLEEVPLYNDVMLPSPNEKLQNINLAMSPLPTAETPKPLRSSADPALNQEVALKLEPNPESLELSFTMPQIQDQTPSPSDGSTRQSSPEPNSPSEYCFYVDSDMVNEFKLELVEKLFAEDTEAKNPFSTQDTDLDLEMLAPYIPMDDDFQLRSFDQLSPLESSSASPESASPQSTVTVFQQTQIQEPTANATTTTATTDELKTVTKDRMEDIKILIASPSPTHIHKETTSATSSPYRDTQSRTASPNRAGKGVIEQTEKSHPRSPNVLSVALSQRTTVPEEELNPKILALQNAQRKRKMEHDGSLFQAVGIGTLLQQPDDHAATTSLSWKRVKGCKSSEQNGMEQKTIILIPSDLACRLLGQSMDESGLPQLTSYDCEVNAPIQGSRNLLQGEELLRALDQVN

O=C(O)c1ccccc1C(c1ccc(O)cc1)c1ccc(O)cc1
outcome [1]: inactive
outcome [2]: inactive
outcome [3]: inactive
outcome [4]: inactive
outcome [5]: inactive
outcome [6]: inactive
outcome (HGF (gene 3082)): inactive
outcome [7]: inactive
outcome [8]: inactive
outcome [9]: inactive
outcome [10]: inactive
outcome [11]: inactive
outcome [12]: inactive
outcome [13]: inactive
outcome [14]: inactive
outcome [15]: inactive
outcome [16]: inactive
outcome [17]: inactive

CC(=O)NC1(c2cccc(F)c2)CCN(CC[C@@]2(c3ccc(Cl)c(Cl)c3)CN(c3ccccc3)C(=O)CO2)CC1
AC50 [2]: 41.5 µM (active)
outcome [3]: inactive
outcome [4]: inactive
AC50 [5]: 27.9 µM (active)
outcome [18]: inactive
outcome [6]: inactive
outcome (HGF (gene 3082)): inactive
AC50 [7]: 13.1 µM (active)
AC50 [8]: 41.5 µM (active)
AC50 [9]: 76.2 µM (active)
AC50 [10]: 77.5 µM (active)
outcome [11]: inactive
outcome [12]: inactive
AC50 [13]: 62.1 µM (active)
outcome [14]: inactive
AC50 [15]: 23.1 µM (active)
outcome [16]: inactive
AC50 [17]: 71 µM (active)

NC(=O)N1C(=O)C(C(=O)c2cc(Cl)cs2)c2cc(F)c(Cl)cc21 (configuration not stated)
AC50 [2]: 30.4 µM (active)
outcome [3]: inactive
outcome [4]: inactive
AC50 [5]: 72.3 µM (active)
AC50 [18]: 22.7 µM (active)
AC50 [6]: 20.7 µM (active)
outcome (HGF (gene 3082)): inactive
AC50 [7]: 24.8 µM (active)
AC50 [8]: 16 µM (active)
AC50 [9]: 31.7 µM (active)
AC50 [10]: 30.9 µM (active)
AC50 [11]: 29.1 µM (active)
AC50 [12]: 13.2 µM (active)
AC50 [13]: 30.3 µM (active)
AC50 [14]: 21.2 µM (active)
AC50 [15]: 90.6 µM (active)
AC50 [16]: 26.4 µM (active)
AC50 [17]: 34.9 µM (active)

CC[C@H](C)[C@@H](C(=O)O)n1sc2ccccc2c1=O
outcome [2]: inactive
outcome [3]: inactive
outcome [4]: inactive
outcome [5]: inactive
AC50 [18]: 0.372 µM (active)
outcome [6]: inactive
outcome (HGF (gene 3082)): inactive
outcome [7]: inactive
outcome [8]: inactive
outcome [9]: inactive
outcome [10]: inactive
outcome [11]: inactive
outcome [12]: inactive
outcome [13]: inactive
outcome [14]: inactive
outcome [15]: inactive
outcome [16]: inactive
outcome [17]: inactive

Source: PubChem BioAssay (EPA / NIEHS)
